Among all 63,000 compounds or so, about 1,100 (1.7%) were called active. For the sample, actives were picked, then their nearest neighbours and some compounds at random. Measured potencies and affinities stand elsewhere. Values without a mark were called inactive.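 How the source made its calls: active means compounds whose percent cytotoxicity in the single-dose primary screen, scaled between solvent and toxic-drug controls, exceeds 50; inactive means the rest.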

The results in this text go back to PubChem BioAssay AID431 (Sanford-Burnham Center for Chemical Genomics, 2006).

The nature of the test: cytotoxicity in KRAS-transformed pancreatic duct cells, primary screen, cell-based, fluorescence, HTS (AID 431).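 Further: 0% = DMSO solvent wells and 100% = doxorubicin-treated wells.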 To be noted: HPDE-C7K KRASV12 cells, Alamar Blue viability, 48 h; at 10 µM; active compounds read high. Background: Resazurin is reduced to fluorescent resorufin, in cell work by metabolically active cells.
Regarding `CCCOC(=O)Nc1ccc(S(=O)(=O)Nn2cnnc2)cc1`, the cytotoxicity was 5.7%. To `CCCCCOc1ccc(C(=O)NC(C(=O)O)C(C)C)cc1` (centres undefined) belongs 6.5%; to `Cc1cc(N2CCN(C(c3ccccc3)c3ccc(Cl)cc3)CC2)n2ncnc2n1` (centres undefined), 8.1%.

Take `O=C1C(=C(O)c2ccccc2)C(=O)c2ccccc21`: the cytotoxicity was 2%.

With `COc1cccc(C2=CC(c3cccc(OC)c3OC(F)F)n3nnnc3N2)c1` (centres undefined), the cytotoxicity is -13.8%. For `Cc1oc(-c2cccs2)nc1CS(=O)CC(=O)NCCCOC(C)C` (centres undefined) the value was -12.2%; for `Cc1sc2ncnc(NCc3ccco3)c2c1C`, 0.5%. For `Cn1c(=O)n(-c2ccccc2)c(=O)c2c3c(sc21)COC(C)(C)C3` the value was -13.9%; for `COC(=O)c1ccc(CSc2nc3c(cnn3-c3ccc(C)c(C)c3)c(=O)[nH]2)o1`, 8%.

In the case of `CCn1c(SCC(=O)Nc2oc(-c3ccccc3)c(-c3ccccc3)c2C#N)nnc1-c1ccco1`, the cytotoxicity is 29.1%. With `O=C(NC1CCCCC1)N1CCC(c2nc3ccc(Cl)cc3[nH]2)CC1`, the cytotoxicity was 7.4%. To `CC(C)Cn1c(N)c(C(=O)NCC2CCCO2)c2nc3ccccc3nc21` (centres undefined) belongs 22.7%. `CC(=O)O[C@H]1C(=O)[C@]2(C)[C@H]([C@H](OC(=O)c3ccccc3)[C@]3(O)C[C@H](OC(=O)[C@H](O)[C@@H](NC(=O)c4ccccc4)c4ccccc4)C(C)=C1C3(C)C)[C@]1(OC(C)=O)CO[C@@H]1C[C@@H]2O`: the cytotoxicity is 67.2% (active). To `C=CCc1cccc(/C=N/c2ncn[nH]2)c1O` belongs 18.3%; to `CCCc1nc2sc3c(SCC(=O)NCc4ccco4)ncnc3c2c2c1CCC2`, 50.3% (active); to `COc1cccc(CCC(=O)O)c1OC`, -7%. Take `COc1ccc2nc(C)[nH]c(=O)c2c1`: the cytotoxicity is 0.4%. For `OC[C@H]1O[C@@H](n2cnc3c(Nc4ccccc4)ncnc32)[C@H](O)[C@@H]1O` the value was 62.3% (active). Turning to `O=C(O)CCN1Cc2ccccc2C1=O`, the cytotoxicity is -5.5%. For `CCNS(=O)(=O)c1ccc(OCCNS(C)(=O)=O)cc1` the value was -2.5%; for `O=C(Nc1cccc2ccccc12)N1CCN(c2ccccc2)CC1`, 10.4%. To `S=c1[nH]nc(Cc2c[nH]c3ccccc23)o1` belongs 1.2%.

As to `Cn1c(-c2ccc3c(c2)OCO3)cnc1NCc1ccc(Cl)cc1`, the cytotoxicity was 62.3% (active). For `Cc1cc(C)c(C#N)c(Nc2ccc3c(c2)OCCO3)n1` the value was 11.2%; for `Cc1ccc(-n2c(SCC(=O)NCc3ccco3)nc3sc(C)c(C)c3c2=O)cc1`, -4%; for `CC(=O)c1ccccc1OC(=O)c1ccco1`, -0.8%. To `Cc1ccc2c(c1)CC1(CN2C)C(=O)OC2(CCCCC2)OC1=O` belongs -4.6%; to `Cn1c(=O)c(=O)n(C)c2cc(S(=O)(=O)N3CCN(c4cccc(C(F)(F)F)c4)CC3)ccc21`, 80.1% (active). For `COc1cccc(NC(=O)C2CCN(c3ncccn3)CC2)c1` the value was 3%; for `COc1ccccc1N1CC(O)=C(c2nc3ccccc3c(=O)[nH]2)C1=N`, 26.5%.

Consider `O=C(CSc1ncc(-c2ccc(F)cc2)[nH]1)Nc1cccc(O)c1`, for which the cytotoxicity is 25.6%. To `CSc1nc(N)nc(SCC(=O)OC(C)C)c1C#N` belongs -1.2%; to `CCOC(=O)c1sc(NC(=O)CSc2ncn(-c3ccccc3)n2)nc1C`, 76.1% (active); to `COC(=O)c1ccc(CSc2nc3scc(-c4cccs4)c3c(=O)[nH]2)o1`, 50.4% (active).

Regarding `O=S(=O)(c1ccc(F)cc1)N1CCC(N2CCN(c3ccccc3)CC2)CC1`, the cytotoxicity is 16.8%. For `O=C(CCN1c2ccccc2Sc2ccccc21)OCc1nnc(-c2ccccc2)o1` the value was 3.5%; for `COc1ccc(-c2noc(COc3ccccc3OC)n2)cc1OC`, -10.5%. Regarding `Cc1cc(N2CCN(C(=O)c3ccco3)CC2)n2nc(C)c(-c3ccc(Cl)cc3)c2n1`, the cytotoxicity was 12.8%. To `CCCCOc1ccccc1NC(=O)Cn1c(-c2nonc2N)nc2ccccc21` belongs 42.3%. As for `O=C(Nc1ccc(-c2nc3ccccc3o2)cc1)C1CCCO1` (centres undefined), the cytotoxicity was 5.9%. For `COC(=O)/C(=C1/Oc2cc3c(cc2S1)OCO3)C(F)(F)F` the value was -15.1%; for `CN=C(Nc1cc(C)nn1CCC#N)c1ccccc1F`, 4.4%. As for `O=C(c1cccc(-c2nnc(-c3ccccc3)o2)c1)N1CCCCC1`, the cytotoxicity was 14%. To `COc1cccc(-c2nnc(NC(=O)c3ccccc3Br)o2)c1` belongs 24.6%. Turning to `Cc1cc(C)nc(SC2=CS(=O)(=O)c3ccccc32)n1`, the cytotoxicity was 2.9%. For `O=C(CSC1=Nc2ccccc2C2=NC(CC(=O)NCc3ccco3)C(=O)N12)NCC1CCCO1` (centres undefined) the value was -7.9%; for `Cc1cc(C)nc(NCCCc2ccccc2)n1`, -12.4%. On to `COc1cccc(N2CCN(CC(=O)c3c[nH]c4ccc(OC)cc34)CC2C)c1` (centres undefined), for which the cytotoxicity was 17.4%. To `Nc1nonc1C(=O)NCCNCc1cc(Br)ccc1OCc1ccc(F)cc1` belongs 54% (active); to `CCCC(=O)NCCc1nc2ccccc2n1C`, -5.4%; to `O=C(O)CCS(=O)(=O)Cc1ccccc1F`, 1.1%. For `C=CCn1cnc2c(c1=O)c1nc3ccccc3nc1n2Cc1ccccc1` the value was -3.7%. `CC(=O)O[C@]1(C(C)=O)CC[C@H]2[C@@H]3C=C(C)C4=CC(=O)CC[C@]4(C)[C@H]3CC[C@@]21C`: the cytotoxicity was -15.6%.

For `O=C(Nc1ccc2oc(-c3ccccc3F)nc2c1)c1ccc2c(c1)OCCO2`, the cytotoxicity was 83.6% (active). For `CC1(C)Cc2ccccc2-c2nc(NCCCO)n(-c3ccccc3)c(=O)c21` the value was 12.6%; for `CCOC(=O)CSC1=C(C#N)C(c2ccco2)C(C(=O)Nc2cccc(C(F)(F)F)c2)=C(C)N1` (centres undefined), 28.1%; for `COc1ccc(C(C)=O)cc1COC(=O)c1c(C)noc1C`, 18.5%. To `OC(CN1CCOCC1)CN1CCOCC1` belongs 13.2%. With `CCOC(=O)c1ccc(Oc2nc(NC)nc(SC)n2)cc1`, the cytotoxicity was -5.1%.

Regarding `Cn1c(C(=O)NCCc2c[nH]c3ccccc23)cc2sccc21`, the cytotoxicity is 6.9%. Turning to `N#Cc1cccc(C(c2nnnn2CCc2ccccc2)N2CCN(C3CCCCC3)CC2)c1` (centres undefined), the cytotoxicity was 7.9%.

On to `O=C(Nc1nnc(-c2cccs2)o1)c1cccc(Oc2ccccc2)c1`, for which the cytotoxicity was 35.3%. To `COc1cc(C2CC(=O)c3cnc(N4CCN(Cc5ccccc5)CC4)nc3C2)cc(OC)c1OC` (centres undefined) belongs 50.1% (active); to `COCCn1nnnc1C(c1ccc(OC)cc1OC)N1CCN(c2ccccc2)CC1` (centres undefined), 11.2%.
